Results reported in PubChem BioAssay AID2568 (National Center for Advancing Translational Sciences (NCATS), 2010).
Inconclusive results are not listed. Activity calls are given as the source filed them. The call rests on the fitted dose curve.

molecular target: Neuropeptide S receptor (Homo sapiens) (UniProt Q6W5P4); experiment: Confirmation Concentration-Response Assay for Antagonists of the Neuropeptide S Receptor: cAMP Signal Transduction, SAR for Probe; conditions: CHO-NPSR cells, cAMP TR-FRET, antagonist mode; series mostly up to 47.8 µM; activity change, negative = inhibition: at the top concentration
Excerpt: NIH Chemical Genomics Center [NCGC] NIH Molecular Libraries Probe Production centers Network [MLPCN] MLPCN Grant: X01-DA026210-01 Assay Submitter (PI): Heilig, Markus Alexander NCGC Assay Overview: Neuropeptide S receptor (NPSR), previously known as GPR154, is a recently de-orphanized G protein coupled receptor. Its endogenous ligand is the 20 amino acids peptide Neuropeptide S (NPS). […] NPS and its receptor are found in various tissues. Specifically they are highly expressed in brain areas that have been implicated in modulation of arousal, stress and anxiety. Central administration of NPS in mice produces an unusual profile of activity by inducing wakefulness and arousal, while at the same time suppressing anxiety. Therefore, NPSR may represent a novel drug target for the treatment of sleep and anxiety disorders. To identify NPSR antagonists, we developed a cell-based cAMP assay. NPS can stimulate the production of cAMP in Chinese hamster ovary cells stably expressing NPS receptor. This change in intracellular cAMP level can be detected by a homogeneous LANCE cAMP assay based on the TR-FRET (time resolved fluorescence resonance energy transfer) between a europium-labeled cAMP tracer complex and a cAMP-specific antibody labeled with Alexa Fluor 647. The europium-labeled cAMP tracer complex is formed by the tight interaction between Biotin-cAMP (b-cAMP) and streptavidin labeled with Europium-W8044 chelate (Eu-SA). Light pulse at 320 nm excites the europium of the cAMP tracer and the energy emitted is transferred to the Alexa molecule bound to the cAMP antibody, generating a TR-FRET signal at 665 nm. Residual energy from the europium will produce a light at 620 nm. The native unlabeled cAMP from cell lysates competes with the europium-cAMP tracer for antibody binding and reversely reduces the emission signal of Alexa by interrupting FRET between the two labeled molecules. Both emission signals from the FRET donor (620 nm) and the acceptor (665 nm) can be detected by a plate reader in the TRF mode. Expression of result in fluorescence ratio (665 nm/620 nm) helps to normalize differences due to cell density and reagent dispensing. This assay was successfully optimized to a 1536-well plate format. Select compounds from the primary screen (AID 1461) were chosen for confirmation based on potency, efficacy, SAR, and activity across other assays in PubChem and at NCGC. Other compounds are analogs of active compounds from the primary screen.
NCGC Assay Protocol Summary: A Chinese hamster ovary (CHO) cell line stably expressing the NPS receptor (CHO-NPSR) was obtained from Dr. Heilig lab at NIAAA and maintained in F-12 Kaighn's media (Invitrogen, Carlsbad, CA, 21127) supplemented with 10 % FBS, 100 units/ml penicillin, 100 ug/ml streptomycin and 250 ug/ml geneticin at 37C, 5% CO2 in a humidified atmosphere. Before the assay, aliquots of cells were frozen and stored at -135C. The assay was performed in 1536-well format. Data are reported for both the ratio of the two emission wavelengths, and also for the component 'donor' channel, Em2=620. […] IC50 values were determined from concentration-response data modeled with the standard Hill equation. NPS 1536-well assay protocol: (1) Fresh or frozen CHO-NPSR cells were suspended in F-12 Kaighn's media supplemented with 10 % FBS, 100 units/ml penicillin and 100 ug/ml streptomycin. Cells were plated at 4 ul/well (1200 cells) to white, tissue culture treated 1536-well plates, and then cultured at 37C, 5 % CO2 for 16 to 30 hours. (2) Add 23 nl/well of compound in DMSO solution. The final titration for each compound was between 0.6 nM and 46 uM. (3) Add 1 ul of stimulation reagent (1X HBSS buffer, 5 mM HEPES, 0.1% BSA, 500 uM RO-201724 (Sigma-Aldrich, B8279), 1.5% Alexa 647-labeled anti-cAMP antibody (from Perkin Elmer), 100 nM NPS) (4) Incubation at 37C, 5 % CO2 for 60 min. (5) Add 1 ul/well detection reagent. […]

Neuropeptide S receptor (Homo sapiens), sequence (Q6W5P4 whole entry, looked up): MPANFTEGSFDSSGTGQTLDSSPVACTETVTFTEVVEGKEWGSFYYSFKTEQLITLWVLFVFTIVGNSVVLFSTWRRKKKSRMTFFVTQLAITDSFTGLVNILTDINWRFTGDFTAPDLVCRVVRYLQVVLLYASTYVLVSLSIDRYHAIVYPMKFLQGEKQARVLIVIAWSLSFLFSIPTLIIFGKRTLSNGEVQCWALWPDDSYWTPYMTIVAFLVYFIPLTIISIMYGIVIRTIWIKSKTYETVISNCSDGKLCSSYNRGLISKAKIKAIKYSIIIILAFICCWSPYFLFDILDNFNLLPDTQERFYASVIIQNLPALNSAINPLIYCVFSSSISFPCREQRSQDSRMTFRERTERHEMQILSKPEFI

**Q.** How did the Potency turn out when `COc1cccc(C2c3c(ncn(-c4ccccc4OC)c3=N)Oc3ccc4ccccc4c32)c1` (stereo not given) was run?
**A.** 6.14 µM (active)

**Q.** For `COc1cccc(C2c3c(ncn(-c4cccc(Br)c4)c3=N)Oc3ccc4ccccc4c32)c1` (stereo not given), which Potency is on record?
**A.** 19.4 µM (active)

**Q.** How did the Potency turn out when `COc1ccc2c(c1)Oc1ncn(CCN3CCOCC3)c(=N)c1C2c1ccc(OC)c(OC)c1` (stereo not given) was run?
**A.** 19.4 µM (active)

**Q.** With `Cc1c(C(O)(c2ccccc2)c2ccccc2)[n+]2ccccc2n1C` as the molecule, how does the “activity change, negative = inhibition” value read?
**A.** -2.91% (inactive)

**Q.** With `COc1cccc(C2c3c(ncn(-c4cccc(C)c4)c3=N)Oc3ccc4ccccc4c32)c1` (stereo not given) as the molecule, how does the Potency read?
**A.** 12.2 µM (active)

**Q.** For `Cc1c(P(=S)(c2ccccc2)c2ccccc2)c2ccccc2n1CCc1ccccc1`, which “activity change, negative = inhibition” value is on record?
**A.** -9.1% (inactive)

**Q.** `COc1cccc(C2c3c(ncn(-c4ccc(-c5ccccc5)cc4)c3=N)Oc3ccc4ccccc4c32)c1` (stereo not given) was tested. Which “activity change, negative = inhibition” value did it give?
**A.** -18.1% (inactive)

**Q.** `Cc1c(P(=O)(c2ccccc2)c2ccccc2)c2ccccc2n1C` was tested. Which “activity change, negative = inhibition” value did it give?
**A.** -18.1% (inactive)

**Q.** For `COc1cccc(C2c3c(ncn(-c4cccc(Cl)c4)c3=N)Oc3ccc4ccccc4c32)c1` (stereo not given), which Potency is on record?
**A.** 15.4 µM (active)

**Q.** `COc1cccc(C2c3c(ncn(-c4ccc(C)cc4)c3=N)Oc3ccc4ccccc4c32)c1` (stereo not given) was tested. Which Potency did it give?
**A.** 12.2 µM (active)

**Q.** With `COc1cccc(C2c3c(ncn(-c4ccccc4Br)c3=N)Oc3ccc4ccccc4c32)c1` (stereo not given) as the molecule, how does the Potency read?
**A.** 12.2 µM (active)

**Q.** How did the Potency turn out when `COc1cccc(C2c3c(ncn(-c4ccc5c(c4)OCO5)c3=N)Oc3ccc4ccccc4c32)c1` (stereo not given) was run?
**A.** 6.14 µM (active)

**Q.** For `c1ccc(P(c2ccccc2)c2cnc3ccccn23)cc1`, which “activity change, negative = inhibition” value is on record?
**A.** -26.4% (inactive)

**Q.** With `Cc1c(P(=S)(c2ccccc2)c2ccccc2)c2ccccc2n1C(=O)NCc1ccccc1` as the molecule, how does the Potency read?
**A.** 31.5 µM (active)

**Q.** `COc1cccc(C2c3c(ncn(-c4ccccc4SC)c3=N)Oc3ccc4ccccc4c32)c1` (stereo not given) was tested. Which Potency did it give?
**A.** 7.72 µM (active)

**Q.** How did the Potency turn out when `CCC(C)(CCN1CCOCC1)N(Cc1cc2ccccc2n(C)c1=O)C(=O)C1CCCCC1` (stereo not given) was run?
**A.** 0.308 µM (active)

**Q.** With `Cc1c(P(=S)(c2ccccc2)c2ccccc2)c2ccccc2n1CCCc1ccccc1` as the molecule, how does the “activity change, negative = inhibition” value read?
**A.** -6.79% (inactive)

**Q.** Which Potency does the source give for `COc1ccc(C2c3c(n(CCCc4ccccc4)cnc3=N)Oc3ccc4ccccc4c32)cc1OC` (stereo not given) here?
**A.** 24.4 µM (active)

**Q.** For `COc1ccc(C2c3c(nc(CCc4ccccc4)[nH]c3=O)Oc3ccc4ccccc4c32)cc1OC` (stereo not given), which “activity change, negative = inhibition” value is on record?
**A.** -11.2% (inactive)

**Q.** How did the Potency turn out when `COc1cccc(C2c3c(ncn(-c4cccc(F)c4)c3=N)Oc3ccc4ccccc4c32)c1` (stereo not given) was run?
**A.** 3.87 µM (active)

**Q.** With `COc1ccc(C2c3c(nc(CCCc4ccccc4)[nH]c3=O)Oc3ccc4ccccc4c32)cc1OC` (stereo not given) as the molecule, how does the “activity change, negative = inhibition” value read?
**A.** -18.2% (inactive)

**Q.** `COc1cccc(C2c3c(ncn(-c4ccccc4Cl)c3=N)Oc3ccc4ccccc4c32)c1` (stereo not given) was tested. Which Potency did it give?
**A.** 12.2 µM (active)

**Q.** How did the “activity change, negative = inhibition” value turn out when `Cc1nc2ccccn2c1P(=O)(c1ccccc1)c1ccccc1` was run?
**A.** -20.8% (inactive)

**Q.** `OC(c1ccccc1)(c1ccccc1)c1cnc2ccccn12` was tested. Which “activity change, negative = inhibition” value did it give?
**A.** -18.7% (inactive)

**Q.** Which “activity change, negative = inhibition” value does the source give for `Cc1c(P(=S)(c2ccccc2)c2ccccc2)c2ccccc2n1Cc1ccccc1` here?
**A.** -21.2% (inactive)

**Q.** Which Potency does the source give for `COc1cccc(C2c3c(ncn(-c4ccccc4C(C)(C)C)c3=N)Oc3ccc4ccccc4c32)c1` (stereo not given) here?
**A.** 12.2 µM (active)

**Q.** `COc1cccc(C2c3c(ncn(-c4cccc(OC)c4)c3=N)Oc3ccc4ccccc4c32)c1` (stereo not given) was tested. Which Potency did it give?
**A.** 9.72 µM (active)

**Q.** With `COc1ccc(C2c3c(N)nc(CCc4ccccc4)nc3Oc3ccc4ccccc4c32)cc1OC` (stereo not given) as the molecule, how does the Potency read?
**A.** 48.7 µM (active)

**Q.** How did the “activity change, negative = inhibition” value turn out when `O=P(c1ccccc1)(c1ccccc1)c1cnc2ccccn12` was run?
**A.** -17.1% (inactive)

**Q.** With `O=C(NCc1ccc(F)cc1)n1c(-c2ccccc2)c(P(=S)(c2ccccc2)c2ccccc2)c2ccccc21` as the molecule, how does the “activity change, negative = inhibition” value read?
**A.** -26.1% (inactive)

**Q.** With `Cc1c(P(=S)(c2ccccc2)c2ccccc2)c2ccccc2n1C(=O)Cc1ccccc1` as the molecule, how does the “activity change, negative = inhibition” value read?
**A.** -16.5% (inactive)

**Q.** With `Cn1cc(P(=O)(c2ccccc2)c2ccccc2)c2ccccc21` as the molecule, how does the “activity change, negative = inhibition” value read?
**A.** -17.1% (inactive)

**Q.** With `COc1cccc(C2c3c(ncn(-c4cccnc4)c3=N)Oc3ccc4ccccc4c32)c1` (stereo not given) as the molecule, how does the Potency read?
**A.** 12.2 µM (active)

**Q.** How did the Potency turn out when `COc1ccc(C2c3c(ncn(CCc4ccccc4)c3=N)Oc3ccc4ccccc4c32)cc1OC` (stereo not given) was run?
**A.** 24.4 µM (active)

**Q.** `COc1ccc(C2c3ccc4ccccc4c3Oc3ncn(CCN4CCOCC4)c(=N)c32)cc1OC` (stereo not given) was tested. Which Potency did it give?
**A.** 48.7 µM (active)

**Q.** For `COc1cccc(C2c3c(ncn(-c4cccc(C#N)c4)c3=N)Oc3ccc4ccccc4c32)c1` (stereo not given), which Potency is on record?
**A.** 19.4 µM (active)

**Q.** Which Potency does the source give for `COc1ccc(-n2cnc3c(c2=N)C(c2cccc(OC)c2)c2c(ccc4ccccc24)O3)cc1` (stereo not given) here?
**A.** 9.72 µM (active)

**Q.** With `COc1cccc(C2c3c(ncn(Cc4cccs4)c3=N)Oc3ccc4ccccc4c32)c1` (stereo not given) as the molecule, how does the Potency read?
**A.** 19.4 µM (active)

**Q.** Which “activity change, negative = inhibition” value does the source give for `COc1ccc(C2c3c(nc(Cc4ccccc4)[nH]c3=O)Oc3ccc4ccccc4c32)cc1OC` (stereo not given) here?
**A.** -20.3% (inactive)

**Q.** `COc1cccc(C2c3c(ncn(-c4ccc(C(C)(C)C)cc4)c3=N)Oc3ccc4ccccc4c32)c1` (stereo not given) was tested. Which Potency did it give?
**A.** 15.4 µM (active)
